# High-throughput results (PubChem)
# The list is not random: actives were taken first. Their share in the collection is about 3.5%.
# NS1 inh – inhibitors of influenza NS1 protein function. actives 0.4% (n = 270,000). AID 2326. Potency, µM (top dose mostly 46.1 µM); calls by dose curve; further: actives are rising curves; nearly all actives have a fitted effect of over 50% in size
#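 Recovery from NS1-induced slow growth read by OD600 in budding yeast switched to galactose assay medium (pH 6.0, -URA) at 1:100 dilution. Compound 23 nl per well; the matching strain lacking NS1 serves as control.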
# RE007 growth inh – less growth of the S. pombe RE007 Vpr strain | S. pombe RE007 Vpr strain, BacTiter-Glo ATP luminescence, 24 h | Potency, µM (doses to about 92.2 µM), usual class: inhibitors | actives 0.21% (n = 360,000) | AID 651644; active means well fitted falling curve with a large enough effect; inconclusive means small, poorly fitted or top-dose-only effect; inactive means no such curve, though single readings can be large or run the other way; further: nearly all actives have a fitted effect of over 50% in size
#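 Fission yeast strain RE007, carrying one chromosomally integrated HIV-1 vpr copy, was seeded at OD 0.01 in PMG+AL medium with 23 nL pinned compound. After 24 h at 30 °C and 99% humidity, viability was read by BacTiter-Glo luminescence.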
# Tb PYK inh – T. brucei pyruvate kinase inhibition. TbPYK enzyme, Kinase-Glo Plus ATP luminescence, 45 min. Potency, µM (series often up to 76.8 µM), actives largely listed as inhibitors. actives 0.12% (n = 410,000). AID 624173; further: nearly all actives have a fitted effect of over 50% in size
#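 T. brucei PYK with substrate was exposed to pin-transferred compounds across a concentration series, then started with 130 uM ADP (final). After 45 min at room temperature, Kinase-Glo Plus luminescence was read, normalized and curve-fitted.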
# FBPA Giardia inh – inhibitors of Giardia lamblia fructose-1,6-bisphosphate aldolase | A8B2U2 | purified Giardia FBPA | Potency, µM (highest dose often 59.6 µM), hits mostly inhibitors | actives 0.71% (n = 290,000) | AID 2451; further: nearly all actives have a fitted effect of over 55% in size
# Target sequence (A8B2U2 whole entry, looked up): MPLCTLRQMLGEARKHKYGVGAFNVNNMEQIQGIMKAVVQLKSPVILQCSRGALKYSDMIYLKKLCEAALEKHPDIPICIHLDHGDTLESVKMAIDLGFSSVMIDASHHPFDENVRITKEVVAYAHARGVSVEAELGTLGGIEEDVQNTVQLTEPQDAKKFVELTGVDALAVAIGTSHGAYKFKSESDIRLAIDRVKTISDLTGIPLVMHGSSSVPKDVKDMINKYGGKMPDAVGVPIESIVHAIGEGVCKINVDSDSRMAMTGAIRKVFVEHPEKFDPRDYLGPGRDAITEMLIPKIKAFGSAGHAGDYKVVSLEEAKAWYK
#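 40 nM FBPA preincubated 10 min at RT with compound (up to 57.5 uM final), then substrate plus GAPDH/TPI/NAD/arsenate coupling and diaphorase/resazurin added. Fluorescence read after 20 min at RT, 525/598 nm.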
# Sm TGR inh – S. mansoni TGR enzyme inhibition; actives 3% (n = 360,000); purified TGR, DTNB reduction, TNB absorbance 405 nm; Potency, µM (doses to about 114 µM), actives largely listed as inhibitors; further: nearly all actives have a fitted effect of over 60% in size
#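 First, TGR (20 nM dispensed) and NADPH were mixed with compound. Second, a 15 min room-temperature incubation followed. Third, further NADPH and then DTNB were added to start the reaction. Finally, TNB absorbance was monitored kinetically.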
# LmPK inhibitor – LmPK (Leishmania mexicana) enzyme inhibition. actives 0.37% (n = 290,000). purified LmPK, Kinase-Glo ATP luminescence, 1 h. Potency, µM (highest dose often 57.5 µM), hits mostly inhibitors. Q27686
#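 Screened at intermediate enzyme activity to detect both inhibitors and activators: LmPK at 0.1 nM, with a 0.5 nM enzyme column as activation reference. PEP 0.5 mM, ADP 0.1 mM; ATP detected by luminescence after 1 h.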
# A number is an active result; - = inactive; ? = inconclusive; . = no result given; [ ] = another dose, or the depositor's remark. Unless noted, the call rests on the fitted dose curve; in most records, active means well fitted curve in the direction sought with a large enough effect; inconclusive means small, poorly fitted or top-dose-only effect, or another doubt; inactive means no such curve, though single readings can be large; an effect the other way counts as inactive or inconclusive.
SMILES,NS1 inh,RE007 growth inh,Tb PYK inh,FBPA Giardia inh,Sm TGR inh,LmPK inhibitor
COc1ccc(CCNC(=O)CCc2cn(Cc3ccccc3Cl)c3ccccc23)c(OC)c1,.,.,-,.,-,.
CCc1ccc(C2=NN(CCC(=O)NCCc3ccc(Cl)cc3)C(=O)CC2)cc1,.,.,-,.,-,.
CCN(CC)CCCN1C(=O)C(=O)/C(=C(/O)c2ccc3c(c2)OCCO3)C1c1ccc(C)o1 (stereo not drawn),-,.,.,-,50µM,-
O=C(NCc1ccco1)/C(=C\c1cccs1)NC(=O)c1cccs1,.,-,-,-,-,-
CCOC(=O)c1c(C)oc2c(F)c(F)c(F)c(F)c2c1=O,-,-,-,-,32µM,-
O=C(Cn1nc(-c2ccccc2)c2ccccc2c1=O)Nc1ccc(O)cc1,-,-,-,-,-,-
CCCn1c(=O)c(C(=O)Nc2ccccc2C)c(O)c2ccccc21,-,-,-,?,45µM,-
Cc1ccc(/C=N/NC(=O)NC2CCCCC2)o1,.,-,-,-,-,-
CC(Sc1nc(-c2ccco2)nc2c1c(=O)n(C)c(=O)n2C)C(=O)O (stereo not drawn),-,-,-,-,39.8µM,-
COc1ccc(C(=O)/C(=C\c2ccco2)N2C=CC=CC2=C(C#N)C#N)cc1,-,-,-,-,?,-
Fc1cccc(Cc2c(-c3ccco3)nc3ccc(Br)cn23)c1,.,-,25µM,.,.,.
Cc1cccc(/N=C/c2c(O)ccc3oc4c(c23)CCCC4)n1,-,-,-,-,-,-
CCOC(=O)C(=O)Nc1nccs1,-,-,-,-,.,-
O=[N+]([O-])c1ccc(O)c(/C=N/NC(=S)Nc2ccc(Cl)cc2Cl)c1,-,-,-,-,-,-
O=C(Nc1ccc(F)cc1)c1nc(S(=O)(=O)Cc2ccccc2)ncc1Cl,-,-,-,.,6.3µM,-
OC(C#CCN1CCOCC1)c1cccs1 (stereo not drawn),-,-,-,-,28µM,-
COc1cc(/C=C2\S/C(=N/S(=O)(=O)c3ccccc3)NC2=O)c([N+](=O)[O-])cc1OC,?,-,-,-,-,-
Cc1ccc(NC(=O)/C=C\C(=O)N(c2ccc(C(C)C)cc2)C(C(=O)NCc2ccco2)c2ccc(F)cc2)cc1 (stereo not drawn),.,.,-,.,-,.
Cc1cccc(Sc2ccc([N+](=O)[O-])cc2[N+](=O)[O-])n1,-,-,-,?,-,-
COc1ccc(CC(=O)Nc2ccc(N3CCCC3)c(C)c2)cc1,-,-,-,-,50µM,-
COc1cc2c(cc1OC)C(C)N(C(=O)c1cc3n(n1)C(C(F)(F)F)CC(c1ccco1)N3)CC2 (stereo not drawn),-,-,-,?,25.1µM,-
CCOC(=O)C1=C(c2ccc(OC)cc2)OC(N)=C(C#N)C1c1cccnc1 (stereo not drawn),-,-,-,-,11µM,-
Cc1ccc(-n2c(CC#N)n[nH]c2=S)c(C)c1,-,-,?,?,-,?
Cc1cccc(NC(=O)C(c2ccccc2)N2Cc3ccccc3C2=O)c1C (stereo not drawn),.,.,-,.,-,.
COc1ccc(/C=C/C(=O)OCC(=O)Nc2ccc(N3CCOCC3)cc2)cc1OC,-,-,-,-,-,-
SMILES,NS1 inh,RE007 growth inh,Tb PYK inh,FBPA Giardia inh,Sm TGR inh,LmPK inhibitor
O=C(Nc1ccccc1)Nc1ccc(C(=O)N2CCCC2)cc1,-,-,?,-,-,15.8µM
COc1ccc(CCNC(=O)c2cn(C)c3ccc(S(=O)(=O)N(C)C)cc3c2=O)cc1OC,.,.,-,.,-,.
Cc1nc2nc(C(F)(F)F)[nH]n2c(=O)c1Cc1ccccc1,.,.,-,.,-,.
COc1ccc(OC)c(NC(=O)C(C)n2c(=O)c(-c3ccccc3NC(C)=O)nc3ccccc32)c1 (stereo not drawn),.,.,-,.,-,.
Cc1ccc(NC(=O)c2ccccc2O)cc1,-,32µM,-,-,-,-
Cc1[nH]n(-c2ccccc2)c(=O)c1N=Nc1ccc(C(=O)O)cc1,-,-,-,-,-,-
COc1ccc2ccccc2c1C1CC(=O)N2CN(Cc3ccco3)CSC2=C1C#N (stereo not drawn),-,-,?,?,5.6µM,-
Cc1nn(-c2ccc(S(=O)(=O)O)cc2)c(O)c1N=Nc1ccc(-c2ccc(N=Nc3ccc4c(S(=O)(=O)O)cc(S(=O)(=O)O)c(N)c4c3O)c(O)c2)cc1O.[Cu].[Cu],-,.,.,.,.,.
O=C(O)Cc1cccc(-c2cc(CCCCCCc3ccc(O[C@H]4O[C@H](CO)[C@@H](O)[C@H](O)[C@@H]4O)c(-c4cccc(CC(=O)O)c4)c3)ccc2O[C@H]2O[C@H](CO)[C@@H](O)[C@H](O)[C@@H]2O)c1,.,.,-,.,.,.
O=C(C1=C[C@@H]2[C@H]3C(=O)N(c4ccc(Cl)cc4)C(=O)[C@H]3[C@@H](C(=O)c3ccc(Cl)cc3)N2C=C1)c1ccccc1,?,-,-,-,14µM,-
O=C(CSC1=Nc2ccccc2N=C(c2ccc(F)cc2)C1)NCc1ccccc1,.,.,-,.,-,.
c1coc(-c2nc(-c3ccncc3)no2)c1,-,-,-,-,-,22µM
COc1ccccc1-c1cc(C(F)(F)F)nc(S(=O)(=O)CCCC(=O)NC(C)C)n1,-,-,-,-,-,-
Cc1ccc(N(Cc2cc3ccc(C)cc3[nH]c2=O)C(=O)c2ccco2)c(C)c1,-,-,-,-,8.9µM,-
COc1ccc(-c2cc(C(F)F)n3ncc(C(=O)Nc4cc(OC)ccc4OC)c3n2)cc1,.,.,-,.,-,.
CCOc1ccc(-c2nnc(SCC(=O)NCCc3ccccc3)nc2-c2ccc(OCC)c(OC)c2)cc1OC,.,.,-,.,-,.
COc1ccccc1CN1C(=O)C(C)ON=C1c1ccccc1F (stereo not drawn),.,-[18.4 µM],-,.,.,.
CC1CCc2c(sc3nnn(CC(=O)Nc4cccc(C(F)(F)F)c4)c(=O)c23)C1 (stereo not drawn),.,.,-,.,-,.
O=C(Nc1ccc(F)cc1)c1ccc(C(=O)N2CCCC(O)C2)cc1 (stereo not drawn),.,-,-,.,4µM,.
O=C(O)/C=C/C(=O)NCc1ccccc1,-,-,-,-,50µM,-
Cc1ccc(CNC(=O)C2CC(c3cccc([N+](=O)[O-])c3)=NO2)o1 (stereo not drawn),-,-,-,-,32µM,-
O=C(CCl)NCCN1C(=O)S/C(=C\c2cccnc2)C1=O,-,-,-,-,40µM,-
Cc1ccc(CNC(=O)C2c3ccccc3C(=O)N3CCc4ccccc4C23)o1 (stereo not drawn),-,-,?,-,5.6µM,-
O=c1[nH]c2ccc(NC(=S)NCc3ccccc3)cc2[nH]1,-,-,-,-,8.9µM,-
COc1ccc(-c2nc3ccccc3s2)cc1O,-,?,-,-,-,16µM
COCCCNC(=O)CS(=O)Cc1nc(-c2cccc(OC)c2)oc1C (stereo not drawn),-,-[3.69 µM],.,-,39.8µM,-
O=C1N/C(=C/c2ccco2)C(=O)N1Cc1ccccc1F,-,-,?,-,56µM,-
O=C(/C=C/c1ccco1)N1CCC(Cc2ccccc2)CC1,.,-,-,-,20µM,-
